Drawing on PubChem BioAssay, this text covers outcome, potentiation and inhibition for 15 compounds.

For part of these data: Potency and affinity values are given separately. The source made the active and inactive calls.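 How the source made its calls, unless noted: active means calcium signal cut by more than 3 SD below the full-agonist control yet still positive, in both repeats and the earlier primary screen; inactive means the rest.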

Assay [1] relates to TRPC4 beta (transient receptor potential cation channel C4), mouse. The experiment in a line: activators of mouse TRPC4 channel, confirmation, cell-based, Fluo4 calcium, HEK293 TRPC4beta/mu-opioid, duplicates, 10 µM (AID 2426;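 active means fluorescence ratio normalized to control raised more than 50% in primary screen plus both repeat runs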). The conditions noted are these: Fluo4 calcium fluorescence, at 10 µM; hits give high values.
Assay [2] concerns transient receptor potential cation channel C4 beta (TRPC4), mouse. The experiment in a line: activators of mouse TRPC4 channel, confirmation, cell-based, second round, Fluo4, HEK293 TRPC4beta/mu-opioid, 1 µM (AID 2461;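 active means primary screen active and over 50% activation in each of two duplicate runs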). The conditions noted are these: Fluo4 calcium fluorescence, at 1 µM; hits give high values.
In assay [3] the test system is TRPC4 (transient receptor potential cation channel C4 beta), mouse. The experiment in a line: positive allosteric modulators of mouse TRPC4, confirmation, cell-based, second round, Fluo-4, HEK293 TRPC4beta/mu-opioid, 1 µM (AID 2554;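 active means primary screen hit whose fluorescence ratio, in both repeats, exceeds the weak agonist control mean by 3 SD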). The conditions noted are these: DAMGO EC20, Fluo-4 calcium flux, at 1 µM; hits give high values.
In assay [4] the test system is TRPC4 beta (transient receptor potential cation channel C4), mouse. The experiment in a line: positive allosteric modulators of mouse TRPC4, confirmation, cell-based, Fluo-4, HEK293 TRPC4beta/mu-opioid (AID 2555;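 active means primary screen hit whose calcium fluorescence ratio, in both repeats, exceeds the weak agonist control mean by 3 SD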). The conditions noted are these: DAMGO EC20, Fluo-4 calcium flux, at 10 µM; hits give high values.
Assay [5] addresses Short transient receptor potential channel 4 (Mus musculus) (UniProt Q9QUQ5). The experiment in a line: inhibitors of mouse TRPC4 channel, confirmation, cell-based, Fluo4, HEK293 TRPC4beta/mu-opioid (AID 2636). Particulars: DAMGO, Fluo4 calcium flux, at 10 µM; hits give high values. (In general: Calcium flux is commonly read through the fluorescence of an indicator in the cells.)

For assay [6] the target is unchanged. Briefly: inhibitors of mouse TRPC4 channel, confirmation, cell-based, second round, Fluo4, HEK293 TRPC4beta/mu-opioid, 1 µM (AID 2637;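 active means calcium signal ratio cut to more than 3 SD under the fully stimulated control mean yet still positive, in both repeats and the primary screen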). The conditions noted are these: Fluo4 calcium flux, DAMGO, at 1 µM; hits give high values.
The target is the same in assay [7]. The experiment in a line: mouse TRPC4 channel activators, dose response, cell-based, HEK293 TRPC4/mu-opioid, Fluo-4 calcium (AID 434937;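 active means primary screen activator hit with a dose response curve and TRPC4 channel activation at any tested dose; inactive means no activation, no dose response, or not a primary hit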).
The target is the same in assay [8]. The experiment in a line: TRPC4 positive allosteric modulators, dose response, cell-based, HEK293 TRPC4/mu-opioid, Fluo-4 calcium, EC20 DAMGO (AID 434941;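 active means earlier screen potentiator hit that boosts the TRPC4 ion channel at some dose, with a dose response; inactive means no potentiation, no dose response, or not a prior hit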;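 further: calcium entry triggered by an EC20 dose of DAMGO at the co-expressed mu-opioid receptor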).
The target is the same in assay [9]. Briefly: mouse TRPC4 channel inhibitors, dose response, cell-based, HEK293 TRPC4/mu-opioid, Fluo-4 calcium (AID 434942;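 active means primary screen inhibitor hit that blocks the TRPC4 channel at some tested dose, yielding a dose curve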).
The target in assay [10] is Short transient receptor potential channel 6 (Mus musculus) (UniProt Q61143). The experiment in a line: inhibition of mouse TRPC6 channel, confirmation, selectivity assay for TRPC4 inhibitor project, cell-based, HEK293, membrane potential dye, duplicate (AID 434948;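 active means active in primary screen and both duplicates, each dropping signal beyond three positive-control SD with fluorescence still positive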). Particulars: HEK293 TRPC6, membrane potential dye fluorescence, at 10 µM, stimulated with maximal-effect acetylcholine; hits give high values.
Short transient receptor potential channel 6 (Mus musculus), sequence (Q61143 whole entry, looked up): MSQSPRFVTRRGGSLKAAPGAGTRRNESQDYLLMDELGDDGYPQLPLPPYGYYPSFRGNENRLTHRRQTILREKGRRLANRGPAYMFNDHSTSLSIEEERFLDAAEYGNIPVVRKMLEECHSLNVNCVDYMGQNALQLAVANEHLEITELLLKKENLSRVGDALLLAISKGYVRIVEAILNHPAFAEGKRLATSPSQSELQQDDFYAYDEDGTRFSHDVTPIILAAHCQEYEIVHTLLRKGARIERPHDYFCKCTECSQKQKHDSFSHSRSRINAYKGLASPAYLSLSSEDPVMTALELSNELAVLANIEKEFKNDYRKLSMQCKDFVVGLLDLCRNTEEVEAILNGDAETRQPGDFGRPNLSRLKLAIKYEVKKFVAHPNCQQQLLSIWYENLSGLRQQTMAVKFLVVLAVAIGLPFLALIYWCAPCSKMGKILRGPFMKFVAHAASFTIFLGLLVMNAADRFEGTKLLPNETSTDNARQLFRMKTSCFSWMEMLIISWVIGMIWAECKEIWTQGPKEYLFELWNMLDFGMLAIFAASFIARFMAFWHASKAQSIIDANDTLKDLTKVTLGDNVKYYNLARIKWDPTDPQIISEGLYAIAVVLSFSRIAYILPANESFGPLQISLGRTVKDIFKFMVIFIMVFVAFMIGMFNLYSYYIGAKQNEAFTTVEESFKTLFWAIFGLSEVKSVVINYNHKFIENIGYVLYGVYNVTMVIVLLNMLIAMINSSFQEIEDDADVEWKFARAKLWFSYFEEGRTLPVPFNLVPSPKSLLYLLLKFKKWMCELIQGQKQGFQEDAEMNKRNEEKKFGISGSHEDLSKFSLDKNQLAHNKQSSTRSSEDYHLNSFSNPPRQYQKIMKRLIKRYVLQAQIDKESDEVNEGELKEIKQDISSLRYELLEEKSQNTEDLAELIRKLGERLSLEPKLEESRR

The target is the same in assay [11]. The experiment in a line: activation of mouse TRPC6 channel, confirmation, selectivity assay for TRPC4 activator project, cell-based, HEK293, membrane potential dye, duplicate (AID 434950;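 active means membrane potential signal rise above negative control mean plus 3 SD in both duplicates, also active in the earlier TRPC4 screen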). The conditions noted are these: HEK293 TRPC6, membrane potential fluorescence, at 10 µM; hits give high values.
The target is the same in assay [12]. Briefly: TRPC6 potentiation by TRPC4 potentiator hits, confirmation, selectivity assay for TRPC4 potentiator project, HEK293 cells, membrane potential dye, duplicate (AID 434952;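 active means compound raising the membrane signal above positive-control mean plus 3 SD in both repeats, and a primary screen hit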). The conditions noted are these: HEK293 TRPC6, membrane potential dye fluorescence, at 10 µM, maximal acetylcholine added after compound; hits give high values.
For assay [13], the target named is Short transient receptor potential channel 4 (Mus musculus) (UniProt Q9QUQ5). The experiment in a line: calcium flux activators in TRPC4/5HT1a cells, counter-screen for TRPC4 activator project, cell-based, second counter screen, HEK293 TRPC4/5HT1a, Fluo-4 (AID 434977;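 active means calcium signal rise above buffer-control mean plus 5 SD in both duplicates, and also a hit in the primary screen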). Particulars: Fluo-4 calcium flux, at 10 µM; hits give high values.
Short transient receptor potential channel 4 (Mus musculus), sequence (Q9QUQ5 whole entry, looked up): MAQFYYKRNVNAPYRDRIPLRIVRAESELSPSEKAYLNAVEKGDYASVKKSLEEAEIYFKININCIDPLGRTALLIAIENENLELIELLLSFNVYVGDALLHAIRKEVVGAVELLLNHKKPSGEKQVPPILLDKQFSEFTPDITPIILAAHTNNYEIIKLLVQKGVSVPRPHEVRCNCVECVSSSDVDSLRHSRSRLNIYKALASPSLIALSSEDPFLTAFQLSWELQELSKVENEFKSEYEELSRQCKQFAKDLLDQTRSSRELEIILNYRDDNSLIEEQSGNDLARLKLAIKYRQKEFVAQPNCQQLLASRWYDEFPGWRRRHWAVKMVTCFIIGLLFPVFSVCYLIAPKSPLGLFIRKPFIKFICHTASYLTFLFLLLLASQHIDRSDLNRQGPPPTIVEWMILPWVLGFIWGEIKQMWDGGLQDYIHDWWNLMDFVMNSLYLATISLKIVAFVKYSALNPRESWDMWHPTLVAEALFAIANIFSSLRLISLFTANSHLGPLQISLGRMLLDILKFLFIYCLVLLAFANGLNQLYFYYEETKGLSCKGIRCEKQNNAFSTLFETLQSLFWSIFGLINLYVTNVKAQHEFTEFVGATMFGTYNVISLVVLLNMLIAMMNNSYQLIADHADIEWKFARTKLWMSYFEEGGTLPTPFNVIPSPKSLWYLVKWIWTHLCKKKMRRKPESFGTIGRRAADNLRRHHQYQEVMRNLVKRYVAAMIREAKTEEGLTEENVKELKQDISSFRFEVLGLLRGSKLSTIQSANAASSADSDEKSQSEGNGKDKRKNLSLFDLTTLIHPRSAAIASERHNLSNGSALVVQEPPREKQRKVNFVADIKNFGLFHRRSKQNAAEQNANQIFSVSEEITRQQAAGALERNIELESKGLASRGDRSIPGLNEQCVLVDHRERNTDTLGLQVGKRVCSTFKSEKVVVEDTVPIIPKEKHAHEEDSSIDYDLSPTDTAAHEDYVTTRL
The nature of assay [14]: calcium flux inhibitors in TRPC4/5HT1a cells, confirmation, counter-screen for TRPC4 inhibitor project, cell-based, second counter screen, HEK293 TRPC4/5HT1a, Fluo-4 (AID 434978;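 active means primary screen active whose calcium signal fell more than 3 SD beyond the full-serotonin control mean in both duplicate plates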;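 further: serotonin given first at submaximal then at maximal dose after compound preincubation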). Particulars: Fluo-4 calcium flux, at 10 µM, serotonin added to trigger calcium flux; hits give high values.
Assay [15] concerns TRPC4 (mouse), co-expressed with 5HT1a in HEK293. Briefly: calcium flux potentiators in TRPC4/5HT1a cells, confirmation, counter-screen for TRPC4 potentiator project, cell-based, second counter screen, HEK293 TRPC4/5HT1a, Fluo-4 (AID 434979;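 active means signal rise over 3 SD above mean of control wells given weak agonist, in both repeats and first screen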). The conditions noted are these: Fluo-4 calcium flux, at 10 µM, serotonin added at its EC20 dose; hits give high values.
The nature of assay [16]: calcium flux activation in mu-opioid HEK293 cells, confirmation, counter-screen for TRPC4 activator project, cell-based, HEK293 mu-opioid receptor line (AID 449723;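 active means hit in primary screen, with calcium signal over 5 SD above buffer well mean in both duplicates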;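 further: counter screen cells carry the mu-opioid receptor alone and lack TRPC4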). The conditions noted are these: Fluo-4 calcium fluorescence, at 10 µM; hits give high values.
The nature of assay [17]: calcium flux enhancement in mu-opioid HEK293 cells, confirmation, counter-screen for TRPC4 allosteric potentiator project, cell-based, HEK293 mu-opioid receptor line (AID 449724;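 active means calcium signal rise more than 3 SD above the low-dose agonist control mean, in both duplicate plates and the primary screen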;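 further: HEK293 cells carrying mu-opioid receptor only with no TRPC4 channel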). The conditions noted are these: Fluo-4 calcium flux, at 10 µM, compound added before EC20 DAMGO stimulus; hits give high values.

Turning to `CN(Cc1ccccc1)Cc1nc2c(c(=O)n(C)c(=O)n2C)n1CCCc1ccccc1`, the result in assay [1], in assay [2], in assay [3], in assay [4], in assay [5] and in [6] was inactive. The outcome in assay [7], in assay [8], in [9], in assay [10], in assay [11] and in assay [12] was inactive. Moreover, the outcome in assay [13], in [14], in assay [16] and in assay [17] was inactive. For the same compound, the potentiation in assay [15] is 8.51% (active).
Regarding `CC1=CC(=O)C(C(C)C)=C/C1=N/OS(=O)(=O)c1ccccc1`, the outcome in [1], in [2], in assay [3], in [5], in assay [6] and in [7] was inactive. Further, the outcome in assay [8], in assay [9], in [10], in [11], in [12] and in assay [13] was inactive. Besides, the result in assay [14], in [16] and in [17] was inactive. For the same compound, the potentiation in assay [4] was 23% (active); in assay [15] it was 64.1% (active).
Take `CCOc1ccc2ccccc2c1/C=N/NC(=O)c1cc(C)[nH]n1`: the result in assay [1], in assay [2], in [3], in assay [4], in assay [5] and in assay [6] was inactive. In addition, the result in assay [7], in assay [8], in assay [9], in assay [10], in [11] and in assay [12] was inactive. Moreover, the result in [13], in [14], in assay [15], in assay [16] and in assay [17] was inactive.
As to `CSCC[C@H](NC(=O)N1CCn2c1nc1ccccc12)C(=O)NCc1ccc(C)cc1`, the result in assay [1], in [2], in assay [3], in assay [5], in assay [6] and in [7] was inactive. Further, the outcome in assay [8], in assay [9], in [10], in [11], in [12] and in [13] was inactive. For the same compound, the outcome in assay [14], in assay [16] and in assay [17] was inactive. Further, the potentiation in assay [4] is 30% (active); in [15] it was 6.18% (active).
Consider `O=C(Nc1nnc2n1CCS2)c1ccc(Br)o1`, for which the result in [1], in assay [2], in [3], in assay [5], in [6] and in assay [7] was inactive. Further, the outcome in assay [8], in assay [9], in assay [10], in assay [11], in assay [12] and in assay [13] was inactive. In addition, the result in assay [14], in assay [16] and in assay [17] was inactive. The figures for the potentiation in assay [4] and in [15] were 80% (active) and 56.3% (active), respectively.
In the case of `NS(=O)(=O)c1ccc(CCNCc2cc(Br)ccc2OCc2ccccc2)cc1`, the result in assay [1], in assay [2], in [3], in assay [4], in assay [5] and in assay [6] was inactive. Besides, the result in [7], in assay [8], in assay [9], in assay [10], in assay [11] and in assay [12] was inactive. Besides, the outcome in assay [13], in assay [14], in [15], in [16] and in [17] was inactive.
With `NC(N)=NN=C1CCC(c2ccccc2)CC1` (stereo not given), the outcome in assay [1], in assay [2], in assay [3], in assay [4], in [5] and in [6] was inactive. The outcome in assay [7], in assay [8], in assay [9], in assay [10], in assay [11] and in assay [12] was inactive. The result in assay [13], in assay [14], in assay [15], in assay [16] and in [17] was inactive.
`COc1ccc(C(=O)OCCc2sc[n+](CC(=O)c3ccccc3)c2C)cc1`: the outcome in [1], in assay [2], in assay [3], in [4], in assay [5] and in [6] was inactive. In addition, the result in assay [7], in assay [8], in assay [9], in assay [11], in [12] and in assay [13] was inactive. Besides, the result in assay [14], in [15], in assay [16] and in [17] was inactive. The inhibition (as a rule, the percentage by which the read-out fell short of the control) in assay [10] is 43% (active).
As for `O=C(COc1coc(CN2CCN(c3ccccc3F)CC2)cc1=O)Nc1ccccc1`, the outcome in [1], in [2], in assay [3], in [4], in [5] and in assay [6] was inactive. Also, the result in [7], in assay [8], in assay [9], in assay [10], in [11] and in assay [12] was inactive. Further, the outcome in assay [13], in [14], in assay [15], in assay [16] and in assay [17] was inactive.
As for `CC(C)c1ccc2c(c1)C1Cc3ccccc3C1N2` (stereo not given), the outcome in [1], in assay [2], in assay [3], in assay [4], in assay [5] and in assay [6] was inactive. The outcome in assay [7], in assay [8], in assay [9], in assay [10], in assay [11] and in assay [12] was inactive. Further, the result in assay [13], in assay [14], in assay [15], in [16] and in assay [17] was inactive.
For `CCOC(=O)C1=NNC(C(=O)c2ccc(Cl)cc2)C1c1ccc(OC)cc1` (stereo not given), the outcome in [1], in assay [2], in assay [3], in assay [4], in assay [5] and in assay [6] was inactive. The outcome in [7], in assay [8], in [9], in [10], in assay [11] and in assay [12] was inactive. The outcome in assay [13], in assay [14], in [16] and in [17] was inactive. Moreover, the potentiation in [15] is 8.48% (active).
As to `CCN1CCCC(OC(=O)c2cc(-c3ccccc3Cl)nc3ccccc23)C1` (stereo not given), the outcome in assay [1], in assay [2], in assay [3], in assay [4], in assay [5] and in [6] was inactive. Also, the result in assay [7], in [8], in [9], in assay [10], in assay [11] and in assay [12] was inactive. In addition, the outcome in assay [13], in assay [14], in assay [16] and in [17] was inactive. The potentiation in assay [15] was 9.46% (active).
As for `CC(=O)Nc1nc(-c2ccc3c(c2)CCN3C(=O)C2CC2)c(C)s1`, the outcome in [1], in assay [2], in assay [3], in assay [4], in [5] and in [6] was inactive. The result in [7], in assay [8], in [9], in assay [10], in assay [11] and in assay [12] was inactive. Further, the result in [13], in assay [14], in assay [15], in assay [16] and in [17] was inactive.
As for `Cc1sc2nc(SCC(N)=O)n(C)c(=O)c2c1C`, the outcome in assay [1], in [2], in [3], in [5], in assay [6] and in assay [7] was inactive. The outcome in [8], in [9], in [10], in assay [11], in assay [12] and in assay [13] was inactive. Further, the outcome in assay [14], in assay [16] and in [17] was inactive. The potentiation was 16% (active) in assay [4] and 26.5% (active) in [15].
In the case of `CN(CCNC(=O)c1ccc(/C=N/O)nc1)Cc1ccccc1`, the result in [1], in assay [2], in assay [5], in [6], in assay [7] and in assay [8] was inactive. The result in assay [9], in assay [10], in [11], in assay [12], in [13] and in assay [14] was inactive. The result in assay [16] and in assay [17] was inactive. Besides, the potentiation is 18% (active) in assay [3], 8% (active) in [4] and 19.6% (active) in assay [15].
